{"source": "PubChem BioAssay", "data": [{"assay": "basal RPMI8226 viability, no added stimulus, profiling panel, cell-based, calcein-AM fluorescence, 48 h, PK04 Diversity Set (AID 1166);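 further: cells grown under basal conditions without added stimulus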", "conditions": "RPMI8226 myeloma viability, higher = more signal", "values": [{"smiles": "COc1ccc(C(O)C2C=CC3C(=O)NC(=O)C3N2Nc2ccc(Cl)cc2Cl)c2ccccc12", "note": "(stereo not given)", "z-score": -3.99}, {"smiles": "C=C1C(=O)C=C2CN(C(=O)c3ccccc3)[C@@](Cc3ccc(OC)cc3)(C(=O)OC)[C@@H]12", "z-score": -4.68}, {"smiles": "COC(=O)[C@@]1(Cc2ccccc2)[C@H]2c3cc(C(=O)N(C)C)n(Cc4ccc(S(C)(=O)=O)cc4)c3C[C@H]2CN1C(=O)c1ccccc1", "z-score": -1.39}, {"smiles": "CCCNC(=O)[C@@]1(c2ccc([N+](=O)[O-])cc2)CC(=O)N(C(C)C)[C@@H]1c1ccc(CO)cc1", "z-score": 0.11}]}, {"assay": "basal HepG2 mitochondrial membrane potential changes, profiling panel, cell-based, JC-1 fluorescence, 24 h, 100 nL compound (AID 1167)", "conditions": "higher = more signal", "values": [{"smiles": "COCCOC(=O)N1C(=O)[C@@]2(c3cc(C#Cc4ccc(OC)cc4)ccc31)[C@H](c1ccc(OCCO)cc1)N1[C@H](c3ccccc3)[C@H](c3ccccc3)OC(=O)[C@H]1[C@@H]2C(=O)NC[C@H](O)c1ccccc1", "z-score": -0.305}, {"smiles": "CC1CC/C=C\\[C@H]2OC34C=CCN(Cc5ccccc5)C(=O)[C@H]3N(CCCCCCO)C(=O)[C@@H]4C2C(=O)O1", "note": "(stereo not given in full)", "z-score": 0.0727}, {"smiles": "[N-]=[N+]=Nc1ccccc1[C@@H]1OC(c2ccc(OCCCO)cc2)=N[C@]1(CCS(=O)(=O)c1ccccc1)C(=O)NCC(O)CO", "note": "(stereo not given in full)", "z-score": -0.148}, {"smiles": "COC(=O)[C@@]1(Cc2ccccc2)[C@H]2c3cc(C(=O)N(C)C)n(CCSC(=N)N)c3C[C@H]2CN1C(=O)c1ccccc1", "z-score": 0.121}, {"smiles": "CC(C)[Si](C#CCCc1ccccc1)(O[C@H](c1ccccc1)c1cn(Cc2ccccc2)nn1)C(C)C", "z-score": 0.907}, {"smiles": "O=C(NCc1ccc(F)cc1)[C@H]1C[C@H]2C(=O)N3CCC[C@H]3C(=O)N2[C@H]1c1ccc(O)cc1", "z-score": 0.552}, {"smiles": "COC(=O)[C@]1(Cc2ccccc2)N=C(c2ccc(OCCCO)cc2)O[C@@H]1c1ccccc1CN=[N+]=[N-]", "z-score": -2.4}, {"smiles": "CC(C)C[C@@H]1NC(=O)[C@@H]2C[C@H](C(=O)NCCCCCCNC(=O)CS)[C@H](c3cccc(OCCO)c3)N2C1=O", "z-score": -0.946}, {"smiles": "O=C1O[C@@H](c2ccccc2)[C@@H](c2ccccc2)N2[C@@H](c3ccc(OCCO)cc3)[C@]3(C(=O)Nc4ccc(C#CCCO)cc43)[C@@H](C(=O)O)[C@H]12", "z-score": -0.498}, {"smiles": "CCCC[C@H]1C[C@@H]1[C@@H]1N(C(C)=O)[C@H](c2cccc(OC)c2)CC12CC2", "z-score": -1.07}, {"smiles": "C=C(COC)/C(=C/C[C@@H](OC(C)=O)c1ccccc1OCCO)c1cnc2ccccc2c1", "z-score": 0.23}, {"smiles": "CN(C)CCCNC(=O)[C@@]1(C)c2ccccc2C(=O)N(Cc2ccc(OC(F)(F)F)cc2)[C@H]1c1ccc(CO)cc1", "z-score": 1.88}, {"smiles": "C=CC[C@]1(C(=O)NCC(O)CO)COC(c2ccc(OCCCO)cc2)=N1", "note": "(stereo not given in full)", "z-score": -0.512}, {"smiles": "C=CCC(OC(C)=O)[C@@H]1[C@@H](N(Cc2cccc3ccccc23)C(=O)c2ccc(-c3ccccc3)cc2)c2cc(OCCCO)ccc2N1C(=O)Cc1ccc2ccccc2c1", "note": "(stereo not given in full)", "z-score": 1.9}, {"smiles": "CCCCCC1=C2CNC(CC(C)C)(C(=O)OC)C=C2C(C)C1=O", "note": "(stereo not given)", "z-score": 0.745}, {"smiles": "CN1C(=O)[C@@H]2[C@@H](CC(COc3ccccc3)=C3[C@@H](CCc4ccccc4)OB(O)C[C@@H]32)C1=O", "z-score": -1.62}, {"smiles": "COC(=O)[C@@]1(Cc2ccc(OC)cc2)[C@H]2c3cc(C(=O)N4CCCC4)n(Cc4ccc(C(F)(F)F)nc4)c3C[C@H]2CN1C(=O)c1ccccc1", "z-score": 0.952}, {"smiles": "C=CCC(OC(C)=O)[C@@H]1[C@@H](N(Cc2cc3ccccc3o2)C(=O)Cc2ccc(OC)cc2)c2cc(OCCCO)ccc2N1C(=O)c1ccc2ccccc2n1", "note": "(stereo not given in full)", "z-score": 2.31}, {"smiles": "[N-]=[N+]=Nc1ccccc1[C@@H]1OC(c2ccc(OCCCO)cc2)=N[C@]1(Cc1ccccc1)C(=O)NCCN1CCOCC1", "z-score": 0.153}, {"smiles": "COc1ccc(C(=O)Nc2cccc(CN3C(=O)[C@]4(O[C@H](CC(=O)N5Cc6ccccc6C[C@H]5CO)[C@@H]([Si](C)(C)c5ccc(OC)cc5)[C@@H]4C)c4ccccc43)c2)cc1", "z-score": 0.729}, {"smiles": "C=CCN1C(=O)[C@@]2(O[C@@H](CCn3cc([C@H](O)c4ccccc4)nn3)[C@H]([Si](C)(C)c3ccc(OC)cc3)[C@H]2C)c2cc(N3C(=O)c4cccc5cccc3c45)ccc21", "z-score": 0.319}, {"smiles": "CC(C)(C)N1CC=CC23O[C@@H]4/C=C\\CCCOC(=O)C4[C@H]2C(=O)N(CCCCCO)[C@@H]3C1=O", "note": "(stereo not given in full)", "z-score": -0.0838}, {"smiles": "CN(C)CCCC[C@@H]1NC(=O)[C@@H]2C[C@H](C(=O)NCCCCCCNC(=O)CS)[C@H](c3ccc(O)cc3)N2C1=O", "z-score": -0.175}, {"smiles": "CC1CC/C=C\\[C@H]2OC34C=CCN(CCN5CCOCC5)C(=O)[C@H]3N(CCCO)C(=O)[C@@H]4C2C(=O)O1", "note": "(stereo not given in full)", "z-score": -0.734}, {"smiles": "COc1ccccc1CN1C(=O)c2ccccc2[C@](Cc2ccccc2I)(C(=O)NCC(C)C)[C@@H]1c1ccc(CO)cc1", "z-score": 1.41}, {"smiles": "COCC(=C=CC[C@H](O)c1ccccc1OCCO)C[C@H](O)COCc1ccccc1", "z-score": 1.37}, {"smiles": "O=C(NC1CC1)[C@@H]1c2ccccc2C(=O)N(Cc2ccc(OC(F)(F)F)cc2)[C@H]1c1ccc(CO)cc1", "z-score": 2.35}, {"smiles": "O=C1C2C=CC(C(O)c3c(F)cccc3Cl)N(Nc3ccc([N+](=O)[O-])cc3)C2C(=O)N1c1ccccc1", "note": "(stereo not given)", "z-score": -1.14}, {"smiles": "C[C@@H]1NC(=O)C([C@@H](C)OCc2ccccc2)NC(=O)[C@@]23C(=O)N[C@@H](Cc4ccccc4)C2[C@H](C)[C@@]2(C)O[C@H]2C3/C=C/C/C=C\\CNC1=O", "note": "(stereo not given in full)", "z-score": -0.121}, {"smiles": "CC1CC/C=C\\[C@H]2OC34C=CCN(c5ccc(Cl)cc5)C(=O)[C@H]3N(CCCCCCO)C(=O)[C@]4(C)C2C(=O)O1", "note": "(stereo not given in full)", "z-score": 0.232}, {"smiles": "CC1=C([C@H](O)CCc2ccccc2)[C@H](CO)n2c(=O)n(-c3ccccc3)c(=O)n2C1", "z-score": -0.303}, {"smiles": "CCOC(=O)C[C@H]1[C@H](OC(=O)Cc2ccc3c(c2)OCO3)[C@@H](NC(=O)Cc2ccc(OC)cc2)c2cc(OCCCO)ccc2N1C(=O)Cc1ccc(OC)cc1", "z-score": 1.34}, {"smiles": "COc1ccc(C(O)C2C=CC3C(=O)NC(=O)C3N2Nc2ccc(Cl)cc2Cl)c2ccccc12", "note": "(stereo not given)", "z-score": -3.88}, {"smiles": "C=C1C(=O)C=C2CN(C(=O)c3ccccc3)[C@@](Cc3ccc(OC)cc3)(C(=O)OC)[C@@H]12", "z-score": 0.971}, {"smiles": "COC(=O)[C@@]1(Cc2ccccc2)[C@H]2c3cc(C(=O)N(C)C)n(Cc4ccc(S(C)(=O)=O)cc4)c3C[C@H]2CN1C(=O)c1ccccc1", "z-score": 2.64}, {"smiles": "CCCNC(=O)[C@@]1(c2ccc([N+](=O)[O-])cc2)CC(=O)N(C(C)C)[C@@H]1c1ccc(CO)cc1", "z-score": -0.534}]}]}
